Experimental data from publication PMC7826789 (International Journal of Molecular Sciences, 2021).

Key:
Conditions in all cases: Compound Concentration (nM):1000
CDKL3 = system: CDKL3
CDKL5 = system: CDKL5
CHEK1 = system: CHEK1
CHEK2 = system: CHEK2
CIT = system: CIT
CLK1 = system: CLK1
CLK2 = system: CLK2
CLK3 = system: CLK3
CLK4 = system: CLK4
CSF1R-autoinhibited = system: CSF1R-autoinhibited
CSF1R = system: CSF1R
CSK = system: CSK
CSNK1A1L = system: CSNK1A1L
CSNK1A1 = system: CSNK1A1
CSNK1D = system: CSNK1D
CSNK1E = system: CSNK1E
CSNK1G1 = system: CSNK1G1
CSNK1G2 = system: CSNK1G2
CSNK1G3 = system: CSNK1G3
CSNK2A1 = system: CSNK2A1
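Further: KINOMEscan scanMAX binding as percent activity remaining versus control; lower means stronger binding.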

Row | SMILES | Percent Control (CDKL3) | Percent Control (CDKL5) | Percent Control (CHEK1) | Percent Control (CHEK2) | Percent Control (CIT) | Percent Control (CLK1) | Percent Control (CLK2) | Percent Control (CLK3) | Percent Control (CLK4) | Percent Control (CSF1R-autoinhibited) | Percent Control (CSF1R) | Percent Control (CSK) | Percent Control (CSNK1A1L) | Percent Control (CSNK1A1) | Percent Control (CSNK1D) | Percent Control (CSNK1E) | Percent Control (CSNK1G1) | Percent Control (CSNK1G2) | Percent Control (CSNK1G3) | Percent Control (CSNK2A1)
1 | COc1cccc(-c2c[nH]c3c(N/N=C/c4ccncc4)ncnc23)c1 [GW814408X] | 8% | 4.2% | 100% | 86% | 54% | 30% | 44% | 80% | 30% | 74% | 46% | 66% | 100% | 88% | 92% | 83% | 100% | 90% | 100% | 14%
2 | CN(C)c1cc2c(Nc3ccc4c(cnn4Cc4ccccc4)c3)ncnc2cn1 [GW282974X] | 100% | 40% | 85% | 2.9% | 79% | 75% | 86% | 100% | 100% | 100% | 100% | 23% | 84% | 82% | 97% | 85% | 80% | 100% | 100% | 82%
3 | COc1ccc(COc2ccc(Cc3cnc(N)nc3N)cc2OC)cc1 [GW632580X] | 90% | 84% | 91% | 100% | 80% | 100% | 91% | 100% | 100% |  |  | 87% | 86% | 100% | 100% | 100% | 88% | 88% | 100% | 90%
4 | Cl.O=S1CCN(Cc2ccc(-c3ccc4ncnc(Nc5ccc(OCc6ccccc6)c(F)c5)c4c3)o2)CC1 [GW576924A] | 100% | 60% | 100% | 99% | 100% | 100% | 100% | 100% | 100% | 100% | 100% | 100% | 100% | 100% | 100% | 100% | 100% | 100% | 100% | 84%
5 | NS(=O)(=O)c1ccc(N/N=C2\C(=O)Nc3ccc(Cl)cc32)cc1 [GW280670X] | 100% | 100% | 100% | 100% | 100% | 100% | 100% | 100% | 96% | 60% | 100% | 100% | 100% | 100% | 100% | 93% | 100% | 100% | 100% | 81%
6 | CCn1c(-c2nonc2N)nc2c(C#CC(C)(C)O)nc(OCCNC)cc21.Cl [GSK949675] | 100% | 100% | 100% | 86% | 44% | 100% | 87% | 100% | 90% | 100% | 100% | 100% | 100% | 94% | 100% | 100% | 100% | 92% | 100% | 100%
7 | COc1ccccc1-c1cc(/C=C2\C(=O)Nc3ncc(Br)cc32)cc(Br)c1O [GW442130X] | 93% | 88% | 100% | 79% | 89% | 100% | 67% | 84% | 85% | 100% | 100% | 100% | 100% | 100% | 94% | 79% | 100% | 94% | 100% | 66%
8 | NS(=O)(=O)c1ccc(Nc2ncc(-c3ccccc3)o2)cc1 [GW572399X] | 100% | 100% | 100% | 100% | 100% | 100% | 100% | 100% | 100% | 58% | 100% | 100% | 100% | 100% | 100% | 83% | 100% | 100% | 100% | 76%
9 | Cl.O=C(O[C@H]1CN[C@H](C#Cc2cc3ncnc(Nc4ccc5c(cnn5Cc5ccccc5)c4)c3s2)C1)N1CCOCC1 [GSK200398A] | 100% | 40% | 100% | 24% | 77% | 83% | 100% | 90% | 100% | 87% | 100% | 67% | 92% | 89% | 91% | 79% | 92% | 100% | 92% | 75%
10 | C/C(Nc1ccc(S(N)(=O)=O)cc1)=C1/C(=O)Nc2ccccc21 [GW335962X] | 94% | 100% | 93% | 51% | 86% | 98% | 78% | 98% | 100% | 40% | 100% | 86% | 97% | 67% | 87% | 100% | 88% | 85% | 99% | 57%
11 | CN(C)CCNC(=O)Nc1ccc(N(C)c2ccnc(Nc3ccc(CS(C)(=O)=O)cc3)n2)cc1.Cl [GW830900A] | 100% | 100% | 100% | 93% | 100% | 85% | 94% | 99% | 100% | 41% | 0.6% | 98% | 85% | 79% | 93% | 88% | 90% | 96% | 95% | 78%
12 | Cl.c1ccc(Cc2nc3ccc(Nc4ncnc5ccccc45)cc3[nH]2)cc1 [GR269666A] | 100% | 59% | 100% | 94% | 100% | 91% | 93% | 100% | 100% | 100% | 100% | 22% | 100% | 100% | 100% | 93% | 100% | 100% | 100% | 82%
13 | Cl.O=C(Nc1ccc(Oc2ccc3[nH]c(NC(=O)c4ccccc4)nc3c2)cc1)Nc1cc(C(F)(F)F)ccc1F [GW709042A] | 96% | 100% | 96% | 100% | 0% | 44% | 100% | 100% | 79% | 79% | 6.1% | 96% | 97% | 100% | 87% | 83% | 100% | 100% | 100% | 92%
14 | COc1cc(C=NNc2ncnc3c2cnn3-c2ccccc2)ccc1O [GW513184X] | 100% | 100% | 100% | 97% | 96% | 48% | 83% | 82% | 60% | 100% | 100% | 100% | 100% | 77% | 86% | 51% | 100% | 57% | 93% | 28%
15 | Cl.O=C(Nc1ccc(Oc2ccc3[nH]c(NC(=O)c4ccco4)nc3c2)cc1)Nc1cc(C(F)(F)F)ccc1F [GW683134A] | 100% | 100% | 88% | 97% | 0.4% | 47% | 89% | 100% | 44% | 79% | 1.5% | 85% | 90% | 100% | 98% | 93% | 100% | 100% | 100% | 88%
16 | NS(=O)(=O)c1ccc(N/N=C2\C(=O)Nc3ccc(C(=O)NCCc4c[nH]cn4)cc32)cc1 [GW300660X] | 100% | 36% | 100% | 64% | 100% | 72% | 5.5% | 100% | 76% | 90% | 100% | 100% | 100% | 89% | 100% | 100% | 100% | 100% | 100% | 27%
17 | CCS(=O)(=O)c1ccc(OC)c(Nc2ncc(-c3cccc(F)c3)o2)c1 [GW621970X] | 100% | 60% | 100% | 100% | 100% | 19% | 12% | 75% | 23% | 6.2% | 48% | 98% | 100% | 100% | 100% | 100% | 100% | 100% | 100% | 6.2%
18 | NS(=O)(=O)c1ccc(N/N=C2\C(=O)Nc3ccc(C(=O)NCc4ccncc4)cc32)cc1 [GW300657X] | 84% | 6.5% | 100% | 67% | 87% | 67% | 17% | 92% | 75% | 83% | 99% | 87% | 60% | 83% | 92% | 98% | 87% | 100% | 67% | 53%
19 | COc1cc(/C=N/Nc2ncnc3[nH]ncc23)ccc1O [GW578748X] | 97% | 100% | 7% | 51% | 83% | 19% | 29% | 85% | 50% | 56% | 93% | 67% | 94% | 61% | 57% | 60% | 67% | 42% | 79% | 8.7%
20 | COC(=O)Nc1nc2ccc(Oc3ccc(NC(=O)Nc4cc(C(F)(F)F)ccc4F)cc3)cc2s1.Cl [GW693917A] | 15% | 38% | 95% | 76% | 1.8% | 42% | 100% | 82% | 100% | 86% | 2.3% | 70% | 92% | 83% | 100% | 98% | 96% | 100% | 94% | 91%
